Assay outcomes deposited in PubChem BioAssay by NMMLSC.
Bead autofluor: counter-screen for toxin protease inhibitors: compound fluorescence | compound autofluorescence counterscreen, microsphere flow cytometry; stronger effect = higher value | fluorescence intensity (no concentration beside the values) | 360,000 tested, 3.1% active; in the data active = fluorescence intensity above about 16000; inconclusive = no clear call, values can overlap the other calls
BoNT A protease: BoNT A light chain protease inhibition; multiplex microsphere protease substrate cleavage, flow cytometry; inhibition, % at 10 µM; 360,000 tested, 0.17% active; AID 588499; note: plate controls were buffer without enzyme for full effect and enzyme alone for no effect
BoNT F protease: BoNT F light chain protease inhibition; AID 588497; 360,000 tested, 0.22% active; Multiplex microsphere protease cleavage assay, flow cytometry; inhibition, % at 10 µM; in the data active = inhibition above about 35%, passing the limit was not always enough; inconclusive = no clear call, values can overlap the other calls; note: plate controls were buffer without enzyme for full effect and enzyme alone for no effect
Anthrax LF inh2: blocks Bacillus anthracis lethal factor protease; P15917; multiplex microsphere protease cleavage assay, LF; inhibition, % at 10 µM; 360,000 tested, 0.12% active; note: plate controls were buffer without enzyme for full effect and enzyme alone for no effect
An asterisk follows results filed as active; ? = inconclusive. This is a sample that favours compounds with a hit; in the whole collection about 3.5% have one here. Cut-off read from the data, not from the text of the source, unless noted: active = inhibition above about 30%; inconclusive = no clear call, values can overlap the other calls; inactive = below that.

SMILES | Bead autofluor | BoNT A protease | BoNT F protease | Anthrax LF inh2
C=CCC(C(=O)OC)(C(=O)OC)c1ccc([N+](=O)[O-])cn1 | 22956* | ? | -2 | 2
O=c1c2ccccc2nc2sc(Nc3ccc(F)cc3)nn12 | 2784 | -1 | 0 | 5
O=C1Nc2ccccc2N(O)N1c1ccc(Cl)cc1 | 2426 | 0 | -5 | -2
CCNC(=O)CN(c1ccc(CC)cc1)S(C)(=O)=O | 23318* | ? | 0 | -2
COc1ccc(C(=O)Nn2c(SCC(=O)NCc3ccccc3)nc3ccccc3c2=O)cc1 | 8897 | 1 | -2 | -11
NC(=O)CCCCC(=O)OCCCc1cccs1 | 16230* | -1 | 1 | 0
COCCn1c(SCc2csc(-c3ccccc3)n2)nc2ccccc21 | 22786* | ? | -6 | -1
COc1ccc(NCc2nnc(SCC(=O)Nc3cc(C)cc(C)c3)o2)cc1 | 21267* | ? | -2 | -3
CC(C)CCn1c(=O)c(C(=O)Nc2ccccc2S(N)(=O)=O)c(O)c2ccccc21 | 22781* | -2 | -5 | -3
COc1cc(CN2CCN(c3cccc(Cl)c3)CC2)cc(OC)c1OC | 25470* | -6 | -7 | -2
COc1ccc(Cl)cc1CC=NNC(=O)c1cccc(C)c1O | 3776 | -1 | -11 | -2
CCOC(=O)C1=C(O)c2ccccc2C(=O)/C1=C\c1ccc(CC)cc1 | 21598* | 6 | 3 | -3
CCC(Sc1nc2ccccc2c(=O)n1CC1CCCO1)C(=O)NCc1cccnc1 (configuration not stated) | 20816* | ? | -4 | -3
CCOC(=O)c1c(CN2CCN(CCO)CC2)n(C)c2cc(Br)c(OC)cc12 | 23678* | 0 | -2 | -1
COc1cccc(NC(=S)N2CCN(C/C=C/c3ccccc3)CC2)c1 | 22410* | -2 | -6 | -3
CCc1sc(C(=O)NC)cc1Br | 20040* | 7 | 9 | 2
CCc1nn(C(CC)C(=O)NCc2cccc(OC)c2OC)c(=O)c2cc3occc3n12 (configuration not stated) | 5062 | 1 | 10 | 3
O=C(NC1CC1)c1cccc(NC(=O)c2cc(S(=O)(=O)N3CCOCC3)ccc2Cl)c1 | 4415 | 0 | -5 | -6
Cc1cccc(C(=O)O[C@@H]2[C@H](Cc3ccccc3)NS(=O)(=O)[C@H]3C[C@@H]4C=C[C@]23O4)c1 | 3887 | 0 | 0 | 4
O=C(Nc1ccccc1)N1CCCC1 | 23605* | 0 | 1 | -2
COCCOC(=O)c1c(C)n(C)c2ccc(OC(=O)N(C)C)cc12 | 22829* | -1 | -4 | 0
CCOc1ccc(-c2nnc(-c3cccs3)o2)cc1 | 4323 | -1 | -15 | -3
COc1ccccc1NC(=O)C1CCCN(S(=O)(=O)c2ccc(-n3cnnn3)cc2)C1 (configuration not stated) | 5002 | -3 | -15 | 1
CCOC(=O)c1c(C)n(C)c2ccc(O)c(S(=O)(=O)c3ccccc3)c12 | 24053* | -2 | -2 | -1
CCN1CCN(c2ccc(NC(=O)c3cccc4ncccc34)cc2)CC1 | 22120* | ? | -10 | -12
SMILES | Bead autofluor | BoNT A protease | BoNT F protease | Anthrax LF inh2
NC(=O)Cn1c(=O)n(Cc2ccccc2)c(=O)c2cccnc21 | 3358 | 0 | 4 | -14
Cc1cc(C)nc(/N=C(\N)C2=C(O)CC(C)(C)CC2=O)n1 | 21038* | 0 | -4 | -2
CCc1ccc(N=Nc2ccc(O)c3[nH]cnc23)cc1 | 4109 | 0 | -7 | -9
CSc1nc(NC(C)(C)C)nc(Oc2ccc(=O)[nH]n2)n1 | 19465* | 1 | -1 | -4
COc1ccc(C(=O)NCCCOc2cccnc2)cc1OC1CCN(C(C)=O)CC1 | 5900 | 1 | 12 | -1
N#Cc1ccccc1OCC(=O)Nc1ccc(S(=O)(=O)N2CCOCC2)cc1 | 3020 | -1 | -9 | 4
O=C(CCc1nnc2ccc(N3CCC4(CC3)OCCO4)nn12)N1CCCCC1 | 5017 | 0 | 0 | 1
COc1ccc(C(=O)Nc2cc(OC)c(Cl)cc2OC)cc1 | 4944 | 0 | -10 | -9
CC(Sc1nc(-c2ccccc2)cc(=O)[nH]1)C(=O)O (configuration not stated) | 24389* | -5 | -8 | -4
Cn1c(=O)c(=O)n(C)c2cc(S(=O)(=O)N3CCCCCC3)ccc21 | 19386* | ? | -2 | -4
c1ccc(-n2c(-c3ccncc3)nnc2-c2ccco2)cc1 | 16681* | 0 | 4 | -2
Cc1cc(=O)oc2cc(OCC3CC(c4ccccc4)=NO3)ccc12 (configuration not stated) | 12279 | -1 | -12 | -1
CC(=O)c1c(C)[nH]c(C(=O)CSc2nnc(-c3ccco3)n2Cc2ccccc2)c1C | 16352* | 0 | 1 | 0
COc1cc(C(CC(=O)Nc2ccc(Cl)cn2)N2Cc3ccccc3C2=O)cc(OC)c1OC (configuration not stated) | 4029 | 0 | 16 | -11
N#Cc1ccc(C2=NC(C(F)(F)F)(C(F)(F)F)c3c(n(Cc4ccco4)c(=O)[nH]c3=O)N2)cc1 | 23851* | -1 | -1 | -2
CC(NC(=O)c1ccncc1)C(C)(C)C (configuration not stated) | 21180* | 6 | 4 | -13
CCCC1=C(C(=O)OCC)C(c2cc(Cl)cc(OC)c2OCc2ccccc2)NC(=O)N1 (configuration not stated) | 21474* | 2 | 2 | 0
OCC[C@@H]1C[C@H](O)[C@@H](O)[C@]2(OCCc3cc(Cl)ccc32)O1 | 6069 | 0 | 3 | 2
COc1cc(OC)cc(C(=O)Nc2ccc(C(=O)NCC3CCCO3)cc2)c1 (configuration not stated) | 3652 | -2 | ? | 4
C=C(C)CN(CC)C(=O)CN1C(=O)NC2(CCCc3ccccc32)C1=O (configuration not stated) | 4996 | -2 | -3 | 5
CC1CCCCC1n1c(=S)[nH]c2ccccc2c1=O (configuration not stated) | 23138* | -2 | -2 | -13
COc1ccc(C(=O)NCc2ccc(N3CCN(C)CC3)cc2)cc1 | 3554 | 4 | 31 | 23
COc1ccccc1NC(=O)CN(C)S(=O)(=O)c1cc(C)ccc1OC | 16552* | 0 | 2 | 1
CCOC(=O)c1c(NC(=S)Nc2ccc(Cl)cc2)sc2c1CCN(C)C2 | 15220 | 46* | 11 | 34*
Cc1ccccc1C(=O)Nc1ccc(S(=O)(=O)N2CCCC2)cc1 | 3175 | 0 | -41 | -12
SMILES | Bead autofluor | BoNT A protease | BoNT F protease | Anthrax LF inh2
Cc1ccc(C(=O)Nc2cccc(NC(=O)c3ccc(C)o3)n2)o1 | 3128 | 2 | 15 | 3
CCOC(=O)c1cnc(SC2CC(=O)N(c3ccccc3)C2=O)nc1N (configuration not stated) | 3063 | 0 | 7 | 0
C=CCN1CC(c2nc3ccccc3n2CCOc2ccccc2)CC1=O (configuration not stated) | 22558* | -2 | -4 | 0
O=C(Nc1cccc(-c2cn3cccnc3n2)c1)c1ccco1 | 10527 | -1 | -2 | -4
COc1cc(C(c2c(C)[nH][nH]c2=O)c2c(C)[nH][nH]c2=O)ccc1OC(=O)c1cccc([N+](=O)[O-])c1 | 2480 | 1 | -5 | -3
CCCCCc1cc(O)c2c(C)cc(=O)oc2c1 | 23187* | -3 | -7 | -1
